Reference: PubChem BioAssay AID602137 (NMMLSC, 2011)
Unmarked numbers belong to inactive results.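 How the source made its calls: active means EC50 at most 10 µM with percent response changing by at least 30% across doses, from a valid fit; inactive means the rest.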

test: GST-GSH bead binding interference, SAR follow-up, counter-screen for Rab7 GTPase inhibitor project, biochemical, flow cytometry beads, round 1 (AID 602137); details: GST-GFP on GSH beads; series mostly up to 100 µM; percent response (bead binding): at the top concentration

SMILES	percent response (bead binding) [%]
CCOC(=O)c1c(NC(=S)Nc2ccccc2)sc2c1CC(C)(C)OC2	107
CC1(C)Cc2c(sc(NC(=S)NC(=O)c3ccccc3)c2C(=O)O)CO1	102
COc1ccc(C2CC(c3ccccc3)=NN2c2ccc(S(N)(=O)=O)cc2)cc1 (stereo not given)	103
CCOC(=O)c1c(NC(=O)NC(C)(C)C)sc2c1CCN(C)C2	109
CC1(C)Cc2c(sc(NC(=O)Cc3ccccc3)c2C(=O)O)CO1	104
COc1cccc(C(=O)NC(=S)Nc2sc3c(c2C(=O)O)CC(C)(C)OC3)c1	92.6
CC1(C)Cc2c(sc(NC(=S)NC(=O)c3ccc(Br)cc3)c2C(=O)O)CO1	95.1
CC1(C)Cc2c(sc(NC(=S)NC(=O)c3ccccc3F)c2C(=O)O)CO1	95.3
O=C(NC(=S)Nc1sc2c(c1C(=O)O)CCOC2)c1ccccc1	98.4
CC1(C)Cc2c(sc(NC(=O)NC(=O)c3ccccc3)c2C(=O)O)CO1	104
CCOC(=O)c1c(NC(=O)Nc2ccc(C)cc2)sc2c1CCN(C)C2	111
COC(=O)c1c(NC(=S)NC(=O)c2ccccc2)sc2c1CC(C)(C)OC2	100
CCOC(=O)c1c(N)sc2ccccc12	85
CC(C)(C)OC(=O)c1c(NC(=S)NC(=O)c2ccccc2)sc2c1CCOC2	101
CCOC(=O)c1c(NC(=O)Nc2ccc(F)cc2)sc2c1CCN(C)C2	105
COc1ccc(C(=O)NC(=S)Nc2sc3c(c2C(=O)O)CC(C)(C)OC3)cc1	93.3
CCOC(=O)c1c(NC(=S)NC(=O)c2ccccc2)sc2ccccc12	108
CN1CCc2c(sc(NC(=O)Nc3ccc(F)cc3)c2C(=O)O)C1	91.8
CC1(C)Cc2c(sc(NC(=S)Nc3ccccc3)c2C(=O)O)CO1	99.4
CN1CCc2c(sc3nc(Nc4ccc(F)cc4)oc(=O)c23)C1	104
NS(=O)(=O)c1ccc(N2N=C(c3ccccc3)CC2c2ccccc2)cc1 (stereo not given)	104
CC1Cc2c(sc(NC(=S)NC(=O)c3ccccc3)c2C(=O)O)CO1 (stereo not given)	98.8
CC1(C)Cc2c(sc(NC(=S)NC(=O)c3cccc(Br)c3)c2C(=O)O)CO1	93.9
CC1(C)Cc2c(sc(NC(=S)NC(=O)c3ccccc3Br)c2C(=O)O)CO1	99
CC1(C)Cc2c(sc(NC(=S)NC(=O)c3cccc(F)c3)c2C(=O)O)CO1	88
Cc1ccc(Nc2nc3sc4c(c3c(=O)o2)CCN(C)C4)cc1	98.2
COC(=O)c1c(N)sc2c1CC(C)(C)OC2	105
O=C(C#Cc1ccccc1)c1cccc([N+](=O)[O-])c1	105
Cc1ccc(NC(=O)Nc2sc3c(c2C(=O)O)CCN(C)C3)cc1	105
CC1(C)CCc2sc(NC(=S)NC(=O)c3ccccc3)c(C(=O)O)c2C1	92
